# According to PubChem BioAssay AID624481 (The Scripps Research Institute Molecular Screening Center, 2012):
# Calls of active or inactive are those of the source. Cut-off read from the data, not from the text of the source: active = inhibition above about 50%; inactive = the rest.
# Biological target: Prolyl endopeptidase-like (Mus musculus) (UniProt Q8C167)
# Experiment: mouse PREPL enzyme inhibition by screening hits – biochemical, gel-based competitive ABPP, fluorescence, HTS hits, PREPL inhibitor project (AID 624481)
# Conditions: purified mouse PREPL, at 20 µM, stronger effect = higher value
# Chain of Prolyl endopeptidase-like (Mus musculus) (Q8C167 whole entry, looked up): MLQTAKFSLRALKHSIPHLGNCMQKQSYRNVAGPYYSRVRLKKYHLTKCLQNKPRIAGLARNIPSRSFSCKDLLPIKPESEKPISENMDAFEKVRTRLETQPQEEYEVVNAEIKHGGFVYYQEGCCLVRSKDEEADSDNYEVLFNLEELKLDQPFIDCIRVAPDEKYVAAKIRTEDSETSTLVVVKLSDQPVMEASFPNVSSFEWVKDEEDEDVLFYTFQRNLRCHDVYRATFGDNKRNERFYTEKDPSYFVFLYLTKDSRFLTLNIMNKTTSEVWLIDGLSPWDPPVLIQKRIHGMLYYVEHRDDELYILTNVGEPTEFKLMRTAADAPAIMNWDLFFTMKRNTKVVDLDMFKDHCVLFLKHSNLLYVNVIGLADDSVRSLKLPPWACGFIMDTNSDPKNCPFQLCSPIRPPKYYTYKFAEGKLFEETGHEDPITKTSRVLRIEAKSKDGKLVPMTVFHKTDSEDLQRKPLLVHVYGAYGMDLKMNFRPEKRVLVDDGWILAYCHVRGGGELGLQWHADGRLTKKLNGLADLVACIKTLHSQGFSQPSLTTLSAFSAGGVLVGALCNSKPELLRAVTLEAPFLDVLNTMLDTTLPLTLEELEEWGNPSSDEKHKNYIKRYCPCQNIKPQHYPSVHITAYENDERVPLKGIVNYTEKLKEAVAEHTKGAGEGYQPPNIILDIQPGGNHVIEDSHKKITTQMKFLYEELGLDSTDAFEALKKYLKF
row,Structure (SMILES),inhibition
1,CC(C)c1ccc(CNc2ccc(N3CCOCC3)cc2)cc1,-12% (inactive)
2,O=C(COc1ccccc1Cl)Nc1ccc(N2CCN(C(=O)c3ccccc3)CC2)cc1,-61% (inactive)
3,CN1CCN(C(=O)C2=C[C@@H](c3ccc(C(F)(F)F)cc3)C[C@@H](OCCCCO)O2)CC1,-28% (inactive)
4,c1ccc(CCNc2nc(-c3ccccn3)nc3ccccc23)cc1,-127% (inactive)
5,Cc1ccc(C2CC(c3cccc(Cl)c3)n3nc(N)nc3N2)cc1 (stereo not given),-71% (inactive)
6,O=C(CSc1ccccc1F)Nc1ccc(N2CCOCC2)cc1,-55% (inactive)
7,CCOc1ccc(CCNC(=O)c2ccc3c(=O)[nH]c4c(C(=O)NC(C)C)sc(=S)n4c3c2)cc1,14% (inactive)
8,COc1ccc(C2CC(c3cccc(Cl)c3)n3nc(N)nc3N2)cc1 (stereo not given),-29% (inactive)
9,CC(C)(C)n1cnc2cc(NCc3ccc(Br)cc3)ccc21,-12% (inactive)
10,CN1CCc2c(sc3c2C(=O)NC(c2cn(Cc4ccccc4)c4ccccc24)N3)C1 (stereo not given),7% (inactive)
11,COc1ccc2cc1Oc1ccc(cc1)C[C@H]1c3cc(c(OC)cc3CCN1C)Oc1c(OC)c(OC)cc3c1[C@H](C2)N(C)CC3,-30% (inactive)
12,CCCCCCCCCCCCCCCC[N+](C)(C)CCN(Cc1ccc(OC)cc1)c1ncccn1,81% (active)
13,CCCCCNC(=O)c1ccc2c(=O)[nH]c3c(C(=O)NCC4CCCO4)sc(=S)n3c2c1 (stereo not given),-19% (inactive)
14,CNCCC(Oc1ccc(C(F)(F)F)cc1)c1ccccc1 (stereo not given),-58% (inactive)
15,COc1cccc(C2CC(c3ccc(C)cc3)Nc3nc(N)nn32)c1 (stereo not given),-27% (inactive)
